# High-throughput results deposited in PubChem BioAssay by several laboratories.
# Bcl-xL primary: blocks human Bcl-xL binding to Bim BH3 peptide. Q07817. GST-Bcl-xL / FITC-Bim BH3 peptide fluorescence polarization. inhibition, % at 10.9 µM. 0.7% of 320,000 active. AID 2129;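 active means inhibition above the mean of all tested compounds plus 3 SD, cutoff set per campaign, cut at about 30% in these data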;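 further: 0% = DMSO wells and 100% = unlabeled Bim-BH3 peptide competitor; inhibitors lower millipolarization by displacing the labeled peptide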
# MCL1 BIM primary: inhibitors of human MCL1 binding to BIM-BH3 peptide; Q07820; 0.68% of 320,000 active; GST-MCL1 / FITC-Bim-BH3 fluorescence polarization; inhibition, % at 10.9 µM; AID 2057;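 active means inhibition above the mean inhibition of all tested compounds plus 3 SD, set per campaign, cut at about 40% in these data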;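 further: 0% = DMSO wells and 100% = unlabeled Bim-BH3 peptide control; higher means more loss of mP so more displacement of Bim peptide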
# E coli Lon inh: inhibitors of E. coli Lon protease; P0A9M0; purified E. coli Lon protease, fluorescence polarization; inhibition, % at 7.94 µM; 0.42% of 360,000 active; in the data active means inhibition above about 13%, passing the limit was not always enough;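 further: 0% = enzyme with probe and DMSO and 100% = no enzyme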
# MEX-5 binding: C. elegans MEX-5 TCR-2 RNA binding activity | Q9XUB2 | MEX-5/FITC-TCR2 RNA binding, fluorescence polarization; hits give low values | activity score (negative = inhibition of binding), % at 10 µM | 0.38% of 300,000 active;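 active means inhibition past about -25% in most replicates, and total fluorescence under double the plate's negative control median, limit read from the data; inconclusive means replicates evenly split on the limit, or fluorescence at least double controls; inactive means too little inhibition in most replicates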;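 further: 0% = DMSO and -100% = 5 µM competing unlabeled TCR2 RNA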
# Target sequence (Q9XUB2 whole entry, looked up): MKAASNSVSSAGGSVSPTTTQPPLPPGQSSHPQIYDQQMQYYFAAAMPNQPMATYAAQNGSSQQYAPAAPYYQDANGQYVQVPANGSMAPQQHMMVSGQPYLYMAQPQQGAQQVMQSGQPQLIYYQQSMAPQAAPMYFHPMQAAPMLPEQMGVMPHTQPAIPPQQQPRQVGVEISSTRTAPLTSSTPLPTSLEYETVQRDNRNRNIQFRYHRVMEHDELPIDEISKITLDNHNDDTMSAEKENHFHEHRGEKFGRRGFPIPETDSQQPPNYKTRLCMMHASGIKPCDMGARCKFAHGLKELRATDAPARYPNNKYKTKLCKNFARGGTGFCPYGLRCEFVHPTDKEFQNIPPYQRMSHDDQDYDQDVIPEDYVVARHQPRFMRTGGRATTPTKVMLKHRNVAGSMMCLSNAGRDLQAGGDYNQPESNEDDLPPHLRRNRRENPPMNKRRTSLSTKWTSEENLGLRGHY
# GLD-1 TGE inh: GLD-1-TGE RNA interaction inhibition (C. elegans); purified GLD-1 + fluorescein TGE RNA, fluorescence polarization; inhibition, % at 5.96 µM; 0.44% of 320,000 active; AID 2280;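 active means percent inhibition above a per-plate cutoff, the plate mean of test compounds plus 3 SD, cut at about 30% in these data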;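 further: 0% = DMSO wells with GLD-1 and probe and 100% = wells lacking GLD-1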
# GLD1 RNA confirm: GLD-1 TGE RNA interaction inhibition, confirmation; inhibition, % at 5.96 µM; shares compounds with GLD-1 TGE inh; 10% of 550 active; GLD-1/FL-TGE RNA fluorescence polarization, biochemical;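 active means average inhibition across triplicates above the hit cutoff set in the primary screen, cut at about 32% in these data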;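 further: 0% = GLD-1 with RNA probe and DMSO and 100% = wells lacking GLD-1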
# * marks the source's active call; other numbers are inactive results; ? = inconclusive; . = no result shown. Hits are enriched below; roughly 1.4% of the tested compounds scored in any of these assays.
SMILES,Bcl-xL primary,MCL1 BIM primary,E coli Lon inh,MEX-5 binding,GLD-1 TGE inh,GLD1 RNA confirm
O=C(O)c1ccccc1C(=O)Nc1ccc(-c2csc(-c3ccccc3)n2)cc1,-1.2,-4.2,-0.6,-3.3,94.3*,-1.1
Cc1c(C(=O)O)sc2nc(-c3cccs3)cc(C(F)(F)F)c12,8.2,4.3,2.6,-1.5,0.9,.
Cc1c(O)ccc(-c2n[nH]c(C(=O)O)c2-c2nc3ccccc3s2)c1O,10.6,14.4,0.7,-58.1*,44.5*,50.7*
C=CCc1cccc(/C=N/n2c(C)nnc2C)c1O,24.0,29.4,-7.4,-22.0,30.9*,34.7*
Cc1cccn2c(=O)c(C=O)c(N3CCN(C)CC3)nc12,21.4,19.9,1.1,0.3,15.1,.
Cc1c(C(=O)N2CCC3(CC2)CC(=O)c2ccccc2O3)cccc1[N+](=O)[O-],-1.2,-0.1,-10.1,0.2,43.8*,-3.7
CNCc1ccccc1Sc1cccc(O)c1,4.1,-6.0,10.7,0.0,3.5,.
CC(=O)OCC1=C(C(=O)O)N2C(=O)C(NC(=O)c3ccc(COc4ccc(Cl)cc4)o3)C2SC1 (stereo unspecified),6.8,23.9,-7.4,1.1,0.3,.
CCOc1ccc(NC(=O)CC2S/C(=N/N=C3CCCCCC3)NC2=O)cc1 (stereo unspecified),0.0,2.2,-13.9,1.4,38.5*,1.4
CCOC(=O)C1CCN(C(=O)c2ccc3c(c2)NC(=O)/C(=C\c2ccc(C)cc2)S3)CC1,36.8*,42.4*,-5.5,?,35.2*,18.7
CC(C)[C@@H]1Cc2[nH][nH]c(=O)c2[C@H](c2ccc(F)cc2)O1,.,.,-15.6,.,.,.
O=C(OCC(=O)N1CCOCC1)c1cncc(Br)c1,.,.,8.0,.,.,.
COc1cccc(-c2nnc(NC(=O)C(C)C)o2)c1,47.5*,50.0*,-9.3,1.2,37.2*,-0.1
COc1ccc(C)cc1C1=CC(=O)C[C@H](c2ccc(F)cc2)C1,2.7,4.0,-9.4,.,34.2*,-5.2
CCOC(=O)C1CCN(C(=O)c2ccc3c(c2)NC(=O)/C(=C/c2ccccc2)S3)CC1,10.6,4.9,-5.8,-6.8,-1.2,.
Cc1[nH]c2ccccc2c1C(=O)C(C)OC(=O)c1ccccc1NCCO (stereo unspecified),3.6,-1.1,0.0,1.5,45.2*,-1.3
CNc1ccccc1C(=O)OCC(=O)N1CCc2ccccc2C1,.,.,-6.0,.,.,.
CCCn1c(O)c(N=NC(=O)CNC(=O)c2cccnc2)c2ccccc21,0.3,-3.2,8.4,0.8,-1.8,.
CC[n+]1ccccc1/C=C/c1ccc(N(C)C)cc1,.,.,-43.0,30.2,.,.
CC(=O)c1c(C)[nH]c(C(=O)OCC(=O)Nc2cc(Cl)ccc2[N+](=O)[O-])c1C,1.6,7.6,7.5,2.1,34.2*,6.8
O=C1COC(c2ccccc2O)=NN1CCCl,.,.,-7.3,.,.,.
C=C(C)CSc1nc2nc(C)cc(C)n2n1,29.4,34.5,-8.5,-0.9,35.2*,-7.0
COc1ccc2c(ccc[n+]2[O-])c1,.,.,-11.3,.,.,.
O=C(CN(C1CCCCC1)S(=O)(=O)c1ccc(F)cc1)NCC1CCCO1 (stereo unspecified),.,.,1.2,.,.,.
CCNC(=O)C1CCCN(C(=O)c2ccco2)CC1 (stereo unspecified),.,.,-4.9,.,.,.
SMILES,Bcl-xL primary,MCL1 BIM primary,E coli Lon inh,MEX-5 binding,GLD-1 TGE inh,GLD1 RNA confirm
CC(C)N(Cc1nccn1C)C(=O)CC1C(=O)NCCN1Cc1ccc(F)c(F)c1 (stereo unspecified),25.0,26.5,15.7,-3.4,37.6*,1.8
Fc1ccc(-c2nc3c(Cl)cc(C(F)(F)F)cn3c2Cl)cc1,24.8,22.1,2.1,-26.1*,37.5*,18.0
COCCn1c(CN2CCN(c3ccccc3)CC2)nc2c1c(=O)n(C)c(=O)n2C,27.8,38.0,-0.3,-0.1,32.9*,-2.4
CCc1ccc(OCC(O)Cn2c(N3CCCCC3)nc3c2c(=O)[nH]c(=O)n3C)cc1 (stereo unspecified),2.6,-0.9,-4.4,0.1,35.9*,-2.9
CCN1CCN(C(=O)C(C)Nc2cc(Cl)c(OC)cc2OC)CC1 (stereo unspecified),53.3*,48.3*,9.8,-16.6,35.7*,26.0
CC1(C)Cc2c(C#N)c(N)sc(=S)c2CO1,39.8*,42.8*,2.4,0.9,30.8*,11.7
